Source: PubChem (National Center for Advancing Translational Sciences (NCATS))
An excerpt weighted towards active compounds, which were near 19% of everything screened.
TDP1 cell CPT: growth inhibition of DT40 Tdp1-/-;hTDP1 cells with camptothecin (screen for TDP1 inhibitors). Potency, µM (doses to about 46.2 µM), usual class: inhibitors. AID 686979. 420,000 tested, 12% active. chicken DT40 Tdp1-/-;hTDP1 cells + 20 nM CPT, ATP luminescence, 48 h; note: nearly all actives have a fitted effect of over 55% in size
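Chicken DT40 Tdp1-/- cells stably complemented with human TDP1 were seeded at 400 cells/well in medium containing 20 nM camptothecin, exposed to pin-transferred compounds, and grown at 37 °C for at least 48 hr. Viability was read as ATP luminescence.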
HT1080 IDH1KD tx: kills HT-1080 cells with IDH1 knockdown | HT-1080 IDH1 knockdown viability, ATP luminescence, 48 h | Potency, µM (doses to about 46.1 µM), actives largely listed as cytotoxic | 360,000 tested, 2% active
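Assay cells: HT-1080 with IDH1 knockdown, 750 per well, RPMI/5% FBS. Exposure: 48 h at 37 °C following 2 h pre-incubation. Read: CellTiter-Glo luminescence; fitted concentration-response, curve class assigned.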
HT1080NT lethal: kills 2HG-producing HT-1080-NT fibrosarcoma cells; HT-1080-NT fibrosarcoma viability, CellTiter-Glo ATP luminescence, 48 h; Potency, µM (top dose mostly 46.1 µM), most hits filed as cytotoxic; 360,000 tested, 1.6% active; AID 686970;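 note: NT is the 2HG producing partner of a matched IDH1 knockdown line; nearly all actives have a fitted effect of over 55% in size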
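Compounds were tested in concentration-response format on HT-1080-NT cells for 48 hours at 37 degrees C. Cell viability came from CellTiter-Glo luminescence; curves were classified by r2, response magnitude and activity.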
IL-1B inflam inh: blocks inflammasome-driven IL-1 beta release | 360,000 tested, 4.7% active | activity change, % at 57.5 µM | THP-1 LPS/ATP IL-1B secretion, AlphaLISA, 16 h; hits give low values; in the data active = activity change below about -50%; inconclusive = mostly about -30% to -49%
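Secreted IL-1B measured by AlphaLISA bead assay after 16 h compound exposure of THP-1 cells; compounds (final up to 57.5 uM) added 1 h before LPS (250 ng/mL) and ATP (1.25 mM) stimulation; lower signal means less secretion.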
DT40 TDP1 no CPT: qHTS for Inhibitors of human tyrosyl-DNA phosphodiesterase 1 (TDP1): qHTS in cells in absence of CPT. AID 686978, 2013. DT40 Tdp1-/- hTDP1 cells, no CPT, ATP luminescence, 48 h. Potency, µM (highest dose often 46.2 µM), usual class: inhibitors. 420,000 tested, 15% active; note: nearly all actives have a fitted effect of over 55% in size
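Camptothecin absent (DMSO only). Human TDP1-complemented DT40 knockout cells, 400 cells/well, 37 °C for minimum 48 hr; ATP measured via CellTiter-Glo, 30 min dark incubation, luminescence.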
Hits are given with their value; – = inactive; ? = inconclusive; · = not tested or not shown. Unless noted, calls come from the whole dose curve; as a rule, active = well fitted curve in the direction sought with a large enough effect; inconclusive = small, poorly fitted or top-dose-only effect, or another doubt; inactive = no such curve, though single readings can be large; an effect the other way counts as inactive or inconclusive.

SMILES	TDP1 cell CPT	HT1080 IDH1KD tx	HT1080NT lethal	IL-1B inflam inh	DT40 TDP1 no CPT
Cc1cc(C)c(S(=O)(=O)NCc2ccc3c(c2)cc(C)n3C)c(C)c1	?	–	–	–	23.1µM
Cc1ccc(C)c(S(=O)(=O)N2CCN(C(=O)Cc3sc(C)nc3-c3ccc(F)cc3)CC2)c1	?	–	–	–	?
Cc1ccccc1-c1nc(CS(=O)(=O)CC(=O)NCCN2CCCC2)c(C)o1	–	–	–	–	–
CN(C(=O)c1cccc(NC(=O)Cc2ccc(NC(=O)C3CCN(S(=O)(=O)c4cccc([N+](=O)[O-])c4)CC3)cc2)c1)C1CC1	?	–	–	–	?
Cc1cc(C)n2nc(S(=O)(=O)NC3CCCCC3)nc2n1	–	–	–	–	–
COc1ccc(S(=O)(=O)N2CCCCC2)cc1NC(=O)c1ccc(C)cc1	–	–	–	–	–
O=C(NCc1ccco1)c1cnn2c(C(F)(F)F)cc(-c3cccs3)nc12	15µM	–	–	–	21µM
COC(=O)CCCn1c(C)cc(C(=O)CCl)c1C	6.5µM	?	21µM	-93	10µM
CC(=O)Nc1ccc(SCC(=O)Nc2cc(C)on2)cc1	–	–	–	–	–
Cc1ccc(CN2CCCn3nc(C(=O)NCCN(C)C)cc3C2=O)cc1	–	·	·	·	–
O=c1oc2ccccc2nc1/C=C(\O)c1ccccc1	?	–	–	–	?
COC(=O)C(/C=N/O)NC(=O)c1ccccc1 (centres undefined)	–	–	–	–	–
O=C(CCCSc1nc2ccccc2[nH]1)NC1CCCCC1	?	–	–	–	29µM
Cc1ccc(S(=O)(=O)c2c(O)c3ccc(C(=O)O)cc3[nH]c2=O)cc1	–	–	–	–	–
COc1ccccc1-c1ccc(SCc2ccc(F)cc2)nn1	–	–	–	?	–
O=C(/C=C/c1ccco1)NC(=S)Nc1ccccc1N1CCOCC1	–	–	–	–	?
COc1cc(C)c(CN2C[C@H](Sc3nc4ccccc4[nH]3)C[C@H]2C(=O)N(C)C)cc1C	–	·	·	·	–
C=CCN(c1ccccc1)S(=O)(=O)c1cc2c(cc1C)NC(=O)CO2	?	–	–	–	–
Cc1cc(NC(=O)c2c(F)cccc2Cl)n(-c2nc3ccccc3[nH]2)n1	?	?	?	–	23.1µM
O=C(COc1ccc(Cl)cc1Br)NCC(c1ccco1)N1CCCC1 (centres undefined)	?	–	–	–	18.4µM
CC(C)Cc1nnc(NC(=O)CCC(=O)NCc2ccccc2Cl)s1	–	–	–	–	–
Cc1ccc(-c2nc3c4ccccc4ccn3c2Cc2ccccc2)cc1	?	–	–	–	?
CC1CN(c2nc3c(c(=O)n(C)c(=O)n3C)n2Cc2c(F)cccc2Cl)CC(C)O1 (centres undefined)	–	–	–	–	?
O=C(C1=C[C@H](c2ccc(Br)cc2)C[C@H](OCCCCO)O1)N1CCN(Cc2ccccc2)CC1	23µM	–	?	–	?
C=CCN1C(c2cccc(C(F)(F)F)c2)=CS/C1=C(\C#N)c1nnc(N2CCOCC2)n1-c1ccccc1	23µM	–	–	?	?
SMILES	TDP1 cell CPT	HT1080 IDH1KD tx	HT1080NT lethal	IL-1B inflam inh	DT40 TDP1 no CPT
COc1cccc(NC(=O)c2cc(-c3ccncc3)nc3c(C)cc(C)cc23)c1	?	?	–	–	23µM
CCCN(CC1CC1)C(=O)CSc1ncnc2sccc12	–	–	–	–	–
N/C(CC(=O)NC1CCCCC1)=N\OCC(=O)Nc1ccc(Cl)c(Cl)c1	?	–	–	–	?
COc1ccc(-c2cc(C(F)(F)F)nc(S(=O)(=O)CCC(=O)N3CCOCC3)n2)cc1	6.5µM	–	–	-118	12µM
CCC(=O)Nc1ccccc1-c1nc2ccccc2n(CC(=O)Nc2ccccc2OC)c1=O	5.8µM	·	·	·	5.8µM
Nc1c(N(CCC2=CCCCC2)C(=O)c2ccc([N+](=O)[O-])o2)c(=O)[nH]c(=O)n1Cc1ccccc1	?	–	–	–	?
Cc1cccc(NC(=S)NNC(=O)c2ccccc2OC(F)F)c1	23µM	–	–	–	29µM
CC1=C(C(=O)OC2CCCCCCC2)C(c2cc3c(cc2Br)OCO3)CC(=O)N1 (centres undefined)	?	?	?	-58.5	?
COc1ccc(CCNC(=O)C2CC(c3ccc(C(F)(F)F)cc3)=NO2)cc1 (centres undefined)	?	–	–	–	15µM
CCOc1ccc(Nc2nc(Cc3nnc(SCC(=O)c4ccc(C)c(C)c4)o3)cs2)cc1	29µM	?	?	–	16µM
CCn1c(CCNC(=O)c2cccs2)n[nH]c1=S	–	–	–	–	–
O=C1c2ccccc2C(=O)C1Cc1cccc2ccccc12	14µM	–	?	–	–
CCOc1ccc(S(=O)(=O)NCc2ccccn2)cc1NC(=O)c1ccccc1	1.3µM	3.3µM	2.6µM	–	1.3µM
CC1CC(C)(C)CC2(C1)NC(=O)N(CC(=O)N1CCN(S(=O)(=O)c3cccc(Cl)c3Cl)CC1)C2=O (centres undefined)	18µM	–	–	–	?
CC1(C)O[C@H]2CC(=O)OC[C@]23[C@H]2CC[C@@]4(C)[C@H](c5ccoc5)OC(=O)[C@H]5O[C@]54[C@]2(C)[C@@H](O)C[C@@H]13	–	–	–	–	–
Cc1[nH]c2ccc(C(=O)N3CCCC3)cc2c1C	–	–	–	–	–
Cc1ccc(-n2c(SCc3ccc(C(=O)O)cc3)nnc2-c2ccncc2)cc1	–	–	–	–	–
CCOC(=O)C1=C[C@@H](C(C)(C)C)N(S(=O)(=O)c2ccc(OC)cc2)[C@H]1c1ccccc1	18µM	?	?	–	?
COc1ccc(CNC(=O)C2CC(c3cc(C(F)(F)F)cc(C(F)(F)F)c3)=NO2)cc1 (centres undefined)	3.3µM	–	–	–	4.6µM
Cc1ccc2c(c1)NC(c1cccnc1)=NC(c1ccc(F)cc1)=N2	?	·	·	·	5.8µM
Cc1ccn2c(NC(=O)C(C)(C)Oc3ccc(Cl)cc3)c(-c3cccs3)nc2c1	?	?	?	?	18µM
O=C(NCCc1ccco1)c1cc(COc2cccc(C(F)(F)F)c2)on1	?	?	–	-83.3	?
